The whole screen tested about 340,000 compounds, of which about 6,900 (2%) were called active. For the sample, actives were picked, then their nearest neighbours and some compounds at random. A number with no mark means an inactive call. No stated cut-off is given here; in the data, active means inhibition above about 30%; inactive means below that, where a call was filed.
molecular target: D(2) dopamine receptor (Homo sapiens) (UniProt P14416); experiment: HTS Assay for Allosteric Antagonists of the Human D2 Dopamine Receptor: Primary Screen for Antagonists; settings: HEK293 TREx D2 cells, calcium flux, dopamine EC80; at 10 µM; stronger effect = higher value; further: 0% is about no effect
Outline: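 Calcium mobilization kinetics were recorded at 1 s intervals in tetracycline-induced HEK293 T-REx D2 cells, first for 180 s after compound addition and then 180 s after EC80 dopamine.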

D(2) dopamine receptor (Homo sapiens), sequence (P14416 whole entry, looked up): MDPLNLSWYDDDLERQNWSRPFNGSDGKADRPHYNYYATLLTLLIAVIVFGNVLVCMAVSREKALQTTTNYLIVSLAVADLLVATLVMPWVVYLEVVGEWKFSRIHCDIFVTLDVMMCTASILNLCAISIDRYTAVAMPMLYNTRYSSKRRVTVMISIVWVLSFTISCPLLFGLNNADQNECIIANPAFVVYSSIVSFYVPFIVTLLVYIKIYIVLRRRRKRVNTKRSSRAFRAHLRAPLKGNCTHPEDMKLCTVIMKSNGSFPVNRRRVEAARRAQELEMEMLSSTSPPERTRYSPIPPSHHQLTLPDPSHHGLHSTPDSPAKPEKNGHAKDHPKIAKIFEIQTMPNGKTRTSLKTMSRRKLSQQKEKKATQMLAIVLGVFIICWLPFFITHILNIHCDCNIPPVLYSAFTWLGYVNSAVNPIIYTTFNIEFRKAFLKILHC

**Q.** Which inhibition does the source give for O=[N+]([O-])c1cc(S(=O)(=O)NCCc2ccccn2)ccc1Cl here?
**A.** 9.65%

**Q.** With CCOC(=O)[C@H]1[C@H]2COc3ccc(Cl)cc3[C@@H]2N2C(=O)c3cc(C)ccc3NC(=O)[C@@]12C as the compound, how does the inhibition read?
**A.** -4.21%

**Q.** Which inhibition does the source give for COc1cc(OC)cc(C(=O)NCC(=O)N2CCCCCCC2)c1 here?
**A.** 33.6% (active)

**Q.** How did the inhibition turn out when CC(C)(C)OC(=O)Nc1ccc([C@@H](NC(=O)OC(C)(C)C)C(=O)OC(C)(C)C)cc1 was run?
**A.** 5.44%

**Q.** How did the inhibition turn out when O=S(=O)(c1ccc(SCc2ccccc2)nc1)N1CCCCCC1 was run?
**A.** -5.53%

**Q.** Which inhibition does the source give for O=C(Nc1ccc(N2CCOCC2)c(Cl)c1)c1ccc(S(=O)(=O)N2CCOCC2)cc1 here?
**A.** 34.4% (active)

**Q.** For CC(C(=O)N(C)CC(=O)Nc1ccccc1C(F)(F)F)N1C(=O)c2ccccc2C1=O (stereo not drawn), which inhibition is on record?
**A.** 12.3%

**Q.** For CN(C)C(=O)c1ccc(NC(=O)COC(=O)c2cc3c(s2)CCCCC3)cc1, which inhibition is on record?
**A.** -7.26%

**Q.** Which inhibition does the source give for CN(Cc1ccccc1)c1nc2c(c(=O)[nH]c(=O)n2C)n1CCSc1nc2ccccc2[nH]1 here?
**A.** 29.2%

**Q.** How did the inhibition turn out when COc1cccc(NC(=O)CN(C)C(=O)c2cc(C3CC3)nn2-c2ccccc2)c1 was run?
**A.** -0.486%

**Q.** How did the inhibition turn out when CSc1ccccc1C(=O)OCC(=O)N1CCN(C(C)=O)CC1 was run?
**A.** 0.24%

**Q.** CC(=O)c1cc(C#N)c(SCC(=O)C(C)(C)C)nc1C was tested. Which inhibition did it give?
**A.** -15%

**Q.** For CCOc1ccccc1C1NC(=O)NC(C)=C1C(=O)OCc1ccco1 (stereo not drawn), which inhibition is on record?
**A.** -14.9%

**Q.** How did the inhibition turn out when CN(C)CCNC(=O)Cc1ccc([N+](=O)[O-])cc1 was run?
**A.** -7.39%

**Q.** Which inhibition does the source give for Nc1c(N(CCCO)C(=O)C2CCCC2)c(=O)[nH]c(=O)n1Cc1ccccc1 here?
**A.** 10.6%

**Q.** CSc1nc(-c2ccco2)nn1C(=O)CCc1ccccc1 was tested. Which inhibition did it give?
**A.** 10.1%

**Q.** With Cc1noc(C)c1COc1ccc(C(=O)NCCOc2ccccc2)cc1 as the compound, how does the inhibition read?
**A.** -11%

**Q.** How did the inhibition turn out when Cc1nc(N)nc(SCc2ccc([N+](=O)[O-])cc2)c1N was run?
**A.** 12.4%

**Q.** Which inhibition does the source give for CCOc1ncccc1C(=O)OCC(=O)Nc1cccc(S(=O)(=O)N2CCCCCC2)c1 here?
**A.** -2.34%

**Q.** COc1ccccc1-c1cc(C(=O)NCCCn2ccnc2)no1 was tested. Which inhibition did it give?
**A.** 45.9% (active)

**Q.** Which inhibition does the source give for CCOC(=O)CN1C(=O)C(=O)c2cc(C)ccc21 here?
**A.** 37% (active)

**Q.** With COC(=O)c1ccc(C)c(NC(=O)C2CC(=O)N(C3CCCC(C)C3C)C2)c1 (stereo not drawn) as the compound, how does the inhibition read?
**A.** 25.8%

**Q.** Cc1c(C)c2c(OCC(=O)N[C@@H](C(=O)O)c3ccccc3)cc3c(c2oc1=O)CCC(C)(C)O3 was tested. Which inhibition did it give?
**A.** 30.5% (active)

**Q.** For CC(NC(=O)c1ccccc1F)c1cccc2ccccc12 (stereo not drawn), which inhibition is on record?
**A.** 10.4%

**Q.** Cc1nc(N2CCN(c3ccccn3)CC2)c2c(C)c(C(=O)Nc3ccc(F)cc3)sc2n1 was tested. Which inhibition did it give?
**A.** 8.07%

**Q.** Which inhibition does the source give for OCCC#Cc1ccc(CN2CCN(Cc3ccsc3)C(CCO)C2)cc1 (stereo not drawn) here?
**A.** 6.27%

**Q.** Which inhibition does the source give for Cc1ccccc1-c1cc(C(=O)NCc2cccs2)n(CC2CC(c3cccnc3)=NO2)n1 (stereo not drawn) here?
**A.** 37.9% (active)

**Q.** COc1cc2c(cc1OC)CN(C(C)C(=O)Nc1cccc(S(=O)(=O)N3CCOCC3)c1)CC2 (stereo not drawn) was tested. Which inhibition did it give?
**A.** 15.6%

**Q.** Which inhibition does the source give for CC(OC(=O)Cc1ccc(F)cc1)C(=O)N1CCc2ccccc21 (stereo not drawn) here?
**A.** -8.93%

**Q.** For Cc1cc(C)n2nc(C(=O)OCC(=O)N(C)CC(=O)Nc3ccc(F)cc3)nc2n1, which inhibition is on record?
**A.** 7.08%

**Q.** Which inhibition does the source give for CCCn1cc(SCC(N)=O)c2ccccc21 here?
**A.** 31.1% (active)

**Q.** With COC(=O)C1CCN(C(=O)c2cc(=O)[nH]c3ccccc23)CC1 as the compound, how does the inhibition read?
**A.** 17.7%

**Q.** Cc1cccc(OCC(O)CN2CCN(S(=O)(=O)c3ccc(C)cc3C)CC2)c1 (stereo not drawn) was tested. Which inhibition did it give?
**A.** -1.31%

**Q.** O=C(c1cc2sccc2n1Cc1ccc(F)cc1)N1CCc2ccccc21 was tested. Which inhibition did it give?
**A.** -20.3%

**Q.** For COC(=O)Cc1ccc(OC(=O)C2CCN(S(=O)(=O)c3ccc(OC)c(OC)c3)CC2)cc1, which inhibition is on record?
**A.** -7.28%

**Q.** With O=C(NCC1CCCO1)c1cc2c(s1)CCCC2 (stereo not drawn) as the compound, how does the inhibition read?
**A.** 24.5%

**Q.** How did the inhibition turn out when O=C(CCNC(=O)c1ccc(Cl)cc1)NC1CCCc2ccccc21 (stereo not drawn) was run?
**A.** -3.04%

**Q.** How did the inhibition turn out when CN(C(=O)COC(=O)c1cc(=O)[nH]c2ccccc12)C1CCCCC1 was run?
**A.** 6.97%

**Q.** Which inhibition does the source give for COc1ccc(C2CC(=O)NC(=O)C2)cc1 here?
**A.** -28.9%

**Q.** With O=C(Cc1ccc(F)cc1)N/N=C/c1ccc2c(c1)OCO2 as the compound, how does the inhibition read?
**A.** -1.11%

**Q.** Which inhibition does the source give for O=C(Nc1cccc(C(F)(F)F)c1)c1ccc(N2CCNCC2)c([N+](=O)[O-])c1 here?
**A.** 8.47%

**Q.** With Cc1ccc(S(=O)(=O)Cc2cc(-c3ccc(Cl)cc3)no2)cc1 as the compound, how does the inhibition read?
**A.** -17%

**Q.** How did the inhibition turn out when COc1ccc(C(=O)NC2CC2)cc1OC1CCN(Cc2ccc(SC)cc2)CC1 was run?
**A.** 2.51%

**Q.** With CCCn1c(N)c(C(=O)CSc2nc3ccccc3c(=O)n2-c2ccc(OC)cc2)c(=O)[nH]c1=O as the compound, how does the inhibition read?
**A.** 33.2% (active)

**Q.** With O=C(CN1CCN(S(=O)(=O)c2cccc(Cl)c2)CC1)N1CCCCC1 as the compound, how does the inhibition read?
**A.** 14%

**Q.** O=C(CC1SC(N2CCCC2)=NC1=O)Nc1ccc(C(=O)NCCc2ccc(F)cc2)cc1 (stereo not drawn) was tested. Which inhibition did it give?
**A.** -4.16%

**Q.** Which inhibition does the source give for COc1ccc(CN2C3CCCC2CC(NC(=O)c2cccc(F)c2)C3)cc1 (stereo not drawn) here?
**A.** 80.1% (active)

**Q.** O=C(c1cccc(C(=O)N2CCN(c3ccc(F)cc3)CC2)c1)N1CCN(c2ccc(F)cc2)CC1 was tested. Which inhibition did it give?
**A.** 19.6%

**Q.** Which inhibition does the source give for Cc1ccc(S(=O)(=O)N(C)CC(=O)NCC(c2ccc(F)cc2)N2CCOCC2)cc1 (stereo not drawn) here?
**A.** 12.3%

**Q.** With CC1Cc2ccccc2N1C1=CC(=O)CC(C)(C)C1 (stereo not drawn) as the compound, how does the inhibition read?
**A.** 3.51%

**Q.** CCN(Cc1ccccc1)C(=O)Cc1ccc(OC)c(S(=O)(=O)N2CCOCC2)c1 was tested. Which inhibition did it give?
**A.** -8.71%

**Q.** How did the inhibition turn out when Cc1cc(-c2nnc(CCC(=O)NC(c3ccccc3)c3ccccc3)o2)no1 was run?
**A.** 4.61%

**Q.** For CCN(C(=O)COC(=O)Cc1c(F)cccc1Cl)c1c(N)n(Cc2ccccc2)c(=O)[nH]c1=O, which inhibition is on record?
**A.** 4.82%

**Q.** With Cc1ccc2c(c1)C1CN(C)CCC1N2S(=O)(=O)c1cccc(F)c1 (stereo not drawn) as the compound, how does the inhibition read?
**A.** -6.37%

**Q.** For Cc1csc(NC(=S)Nc2cccc(Cl)c2)n1, which inhibition is on record?
**A.** 32.1% (active)

**Q.** For CCN(CC)CCNC(=O)c1cc(S(C)(=O)=O)ccc1OC, which inhibition is on record?
**A.** 99% (active)

**Q.** Cc1ccc(NC(=O)COC(=O)CNC(=O)c2ccc(Cl)cc2Cl)cc1S(=O)(=O)N1CCOCC1 was tested. Which inhibition did it give?
**A.** -10.2%

**Q.** Cn1c(SCC(=O)Nc2ccc(N3CCOCC3)cc2)nnc1C(F)(F)F was tested. Which inhibition did it give?
**A.** 6.16%
